Source: PubChem BioAssay (several laboratories)
Autofluor counter: counter-screen for toxin protease inhibitors: compound fluorescence. AID 624483. 360,000 tested, 3.1% active. compound autofluorescence counterscreen, microsphere flow cytometry; active compounds read high. fluorescence intensity (no concentration beside the values); in the data active = fluorescence intensity above about 16000; inconclusive = no clear call, values can overlap the other calls
Mtb FBA inh: inhibits M. tuberculosis FBA enzyme; AID 588726; purified M. tuberculosis FBA, fluorescence read-out; P9WQA3; inhibition, % at 1 µM; 360,000 tested, 2.3% active; in the data active = inhibition above about 27%
GDH-TPI inh: counter-screen for M. tuberculosis FBA inhibitors: GDH-TPI coupled enzymes; AID 588335; GDH-TPI coupled enzyme counterscreen, NADH absorbance; 360,000 tested, 1.2% active; inhibition, % at 4.8 µM; in the data active = inhibition above about 30%
BoNT-F LC inh: inhibitors of Botulinum neurotoxin F light chain protease. Multiplex microsphere protease cleavage assay, flow cytometry. inhibition, % at 10 µM. 360,000 tested, 0.22% active; in the data active = inhibition above about 35%, passing the limit was not always enough; inconclusive = no clear call, values can overlap the other calls
BoNT-A LC inh2: BoNT A light chain protease inhibition. multiplex microsphere protease substrate cleavage, flow cytometry. inhibition, % at 10 µM. 360,000 tested, 0.17% active
Anthrax LF inh2: anthrax lethal factor protease inhibition. AID 588501. 360,000 tested, 0.12% active. inhibition, % at 10 µM. multiplex microsphere protease cleavage assay, LF
Target sequence (P15917 whole entry, looked up): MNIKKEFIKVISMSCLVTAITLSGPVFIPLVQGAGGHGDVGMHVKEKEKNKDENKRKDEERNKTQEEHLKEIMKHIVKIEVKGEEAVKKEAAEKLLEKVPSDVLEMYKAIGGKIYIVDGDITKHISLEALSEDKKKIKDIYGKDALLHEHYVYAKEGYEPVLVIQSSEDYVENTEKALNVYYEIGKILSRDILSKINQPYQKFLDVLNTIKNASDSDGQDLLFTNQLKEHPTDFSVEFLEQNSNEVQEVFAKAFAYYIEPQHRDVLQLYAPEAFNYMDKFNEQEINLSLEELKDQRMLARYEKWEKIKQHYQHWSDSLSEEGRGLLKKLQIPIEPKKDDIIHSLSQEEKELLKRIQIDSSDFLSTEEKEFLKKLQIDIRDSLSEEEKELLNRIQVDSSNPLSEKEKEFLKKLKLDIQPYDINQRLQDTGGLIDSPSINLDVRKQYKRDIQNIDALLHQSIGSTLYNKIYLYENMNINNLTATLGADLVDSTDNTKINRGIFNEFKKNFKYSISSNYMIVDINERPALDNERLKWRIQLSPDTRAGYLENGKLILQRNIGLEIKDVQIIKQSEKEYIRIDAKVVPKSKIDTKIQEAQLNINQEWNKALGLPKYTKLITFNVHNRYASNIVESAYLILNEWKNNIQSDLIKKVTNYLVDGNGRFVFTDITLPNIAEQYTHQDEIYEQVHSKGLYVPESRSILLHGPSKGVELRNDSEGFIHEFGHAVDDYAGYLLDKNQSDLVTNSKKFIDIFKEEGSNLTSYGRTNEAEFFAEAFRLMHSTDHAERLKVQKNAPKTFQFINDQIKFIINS
Of the large screens only hits and unclear results are named; the others gave an inactive call. Hits are enriched below; roughly 6.6% of the tested compounds scored in any of these assays. Cut-off read from the data, not from the text of the source, unless noted: active = inhibition above about 30%; inconclusive = no clear call, values can overlap the other calls; inactive = below that.

Cc1c(C(=O)Nc2ccccc2C(=O)N2CCOCC2)cccc1[N+](=O)[O-]	none
CCN(CC)C(=O)c1cccc(-c2csc(C(C)(O)c3ccncc3)n2)c1 (stereo unspecified)	none
O=C(N/N=C/c1cc2cc3c(cc2nc1Cl)OCCO3)c1ccccc1O	none
CN(C)c1nc(SCCOC(=O)COc2ccc(Cl)cc2Cl)nc(N(C)C)n1	BoNT-A LC inh2 inconclusive
COc1ccc(/C=N/NC(=O)c2[nH]c3ccc(Cl)cc3c2-c2ccccc2)c(C(=O)O)c1OC	GDH-TPI inh 30.9
Cc1ccc(-c2ccc(/C=N\n3cnnc3)o2)c(Br)c1	GDH-TPI inh 45
Cc1ccc(/C=N/N=C2/NC(=O)C(CC(=O)Nc3ccccc3)S2)o1 (stereo unspecified)	none
COc1cc(/C=N\N=C2/SC(CC(=O)O)C(=O)N2c2ccc(O)cc2)ccc1O (stereo unspecified)	GDH-TPI inh 32
COc1cccc(CNC(=O)C2CCCN(S(=O)(=O)c3c(C)noc3/C=C/N(C)C)C2)c1 (stereo unspecified)	GDH-TPI inh 33.8
Cc1ccc(NC(=O)C2CCCN(C(=O)c3ccc(Cl)cc3)C2)c(C)c1 (stereo unspecified)	none
CNc1ccccc1C(=O)OC	none
COc1ccc2oc(-c3ccccc3)c(C(=O)O)c2c1	Mtb FBA inh active
COc1cc(/C=N/NC(=O)c2cc3ccccc3[nH]2)ccc1O	GDH-TPI inh 41
CN1C(=O)C(Cc2nc3ccccc3c(=O)n2-c2ccccc2)c2ccccc21 (stereo unspecified)	Autofluor counter 19805, BoNT-A LC inh2 inconclusive
Cc1ccc(-n2c(O)c(/C=N/NC(=O)c3ccncc3)c(=O)[nH]c2=O)cc1	none
CC(=O)c1cccc(OCCN2C(=O)NC(C)(C)C2=O)c1	none
Cc1ccc(N2CC(C(=O)Nc3nnc(C(C)C)s3)CC2=O)cc1 (stereo unspecified)	Autofluor counter 22336
CC(=O)c1cccc(NC(=O)c2cc(-c3ccc(F)cc3)on2)c1	Autofluor counter 19126
COc1ccc(C2CC(=O)CC(=O)C2n2cncn2)cc1 (stereo unspecified)	Autofluor counter 21795
CCOC(=O)CC1C(=O)NCCN1C(=O)c1cc2c(=O)n3cccc(C)c3nc2s1 (stereo unspecified)	Mtb FBA inh 162
COc1ccc(Cn2nnnc2C(c2cc3ccc(OC)cc3[nH]c2=O)N2CCCCCC2)cc1 (stereo unspecified)	Autofluor counter 22040, GDH-TPI inh 34.0
CN(C)c1c([N+](=O)[O-])cc(N2C(=O)C=CC2=O)cc1[N+](=O)[O-]	none
COC(=O)Cn1ncc(N(C)Cc2ccccc2)c(Cl)c1=O	none
CCOc1ccc2[nH]c3c(N4CCN(c5ccccn5)CC4)ncnc3c2c1	Autofluor counter 18129
COc1ccc2c(c1)C=C(C(=O)NCc1ccc(Cl)cc1)CO2	Autofluor counter 20111
Cc1cc(C)n(C(=O)c2cc3sccc3[nH]2)n1	GDH-TPI inh 33
CCOc1ccc2[nH]c(=O)c(CN(Cc3cccnc3)C(=O)Nc3ccccc3OC)cc2c1	none
CCn1c(SCc2nnc(-c3ccccc3)o2)nnc1-c1ccc(S(=O)(=O)N2CCCC2)cc1	Autofluor counter 23063
CN(C)c1nc(OCCOC(=O)COc2ccc(Cl)cc2Cl)nc(N(C)C)n1	Autofluor counter 21324
CCOC(=O)c1nnn(-c2nonc2N)c1CN1CCc2ccccc2C1	Autofluor counter 20264
COc1cc(-c2nnc(CSc3nnc(Nc4ccc(Oc5ccccc5)cc4)s3)o2)cc(OC)c1OC	none
O=C(Oc1c(Cl)cc(Cl)c2ccccc12)N1CCCC1	Autofluor counter 22642
CN(C)c1ccc(C(=O)Nc2ccc(S(=O)(=O)NC3=NCCCCC3)cc2)cc1	Autofluor counter 22816, GDH-TPI inh 33
O=C(Nc1ccccc1)Nc1ccc(C(=O)N2CCCC2)cc1	none
CCOC(=O)N1CCC(NC(=O)c2ccc3c(c2)N=C(C)c2c(C)ccc(C)c2S3)CC1	none
Cc1ccc(S(=O)(=O)N(C)CC(=O)OCC(=O)c2c(N)n(C)c(=O)n(C)c2=O)cc1	none
COc1ccc(C(=O)N/C(=C\c2ccc([N+](=O)[O-])cc2)C(=O)NC(CCSC)C(=O)O)cc1 (stereo unspecified)	GDH-TPI inh 33
CC(C)(C)c1ccc(C(=O)NCc2ccccc2)cc1	none
COC(=O)C1=C(C)OC(N)=C(C#N)C1c1ccsc1 (stereo unspecified)	none
C/C(=N\Nc1ncc(Cl)cc1Cl)c1ccc(C#N)cc1	GDH-TPI inh 46
O=C(CN1C(=O)NC2(CCc3ccccc32)C1=O)c1ccc(F)cc1 (stereo unspecified)	none
Cc1ccc(OCCSc2nc3ccccc3n2CC(=O)O)cc1C	none (no result: Autofluor counter, BoNT-F LC inh, BoNT-A LC inh2, Anthrax LF inh2)
O=C(CN1CCN(c2ccccc2)CC1)Nc1c(C(=O)C2CC2)oc2ccccc12	Autofluor counter 20951, BoNT-A LC inh2 inconclusive
COc1cccc(NC(=O)CN(c2cccc(C(F)(F)F)c2)S(C)(=O)=O)c1	none
COc1ccc(C2OCC(C)([N+](=O)[O-])CO2)cc1 (stereo unspecified)	none
Cc1ccc(/C=N/NC(=O)c2ccoc2C)s1	none
Cc1cccc(NC(=O)CCCCCN2C(=O)[C@@H]3Cc4ccccc4CN3C2=O)c1	none
O=C(CSc1nncs1)NCc1ccc(F)cc1	none
CCN1CCN(Cc2oc(CO)cc(=O)c2O)CC1	Autofluor counter 19271, BoNT-A LC inh2 inconclusive
CCOc1ccc(-c2nnc(-c3ccc(OC)cc3)o2)cc1	none
O=C(CCCSc1nc(-c2ccco2)cc(C(F)(F)F)n1)NCc1cccs1	none
COc1ccccc1NC(=O)CSc1nnnn1-c1ccc(C(=O)O)cc1	none
Cc1cccc(NC(=O)C2CCN(S(=O)(=O)c3cccs3)CC2)n1	Autofluor counter 17032, BoNT-A LC inh2 inconclusive
COc1cc(C2C=C(c3cccs3)Nc3ncnn32)cc(OC)c1OC (stereo unspecified)	GDH-TPI inh 41
CCC(C)(C#CCN1CCCCC1)OCCC#N (stereo unspecified)	none
Cn1c(=O)c2c(nc(CN3CCC(Cc4ccccc4)CC3)n2CCN2CCOCC2)n(C)c1=O	Autofluor counter 27251
CCOc1ccccc1-n1c(COc2ccc(C)cc2)nnc1SCC(N)=O	Autofluor counter 22748
O=C(COC(=O)c1ccc(F)c(S(=O)(=O)N2CCOCC2)c1)NCc1ccccc1	none
O=C(NC1(C(F)(F)F)C(=O)Nc2c1c(=O)[nH]c(=O)n2Cc1ccccc1)c1ccc(Cl)cc1Cl (stereo unspecified)	Autofluor counter 16727
COC(=O)c1cccc(NC(=O)c2ccc(S(=O)(=O)N3CCN(C)CC3)cc2)c1	Autofluor counter 23982
Cc1cc(=O)oc2cc(OC(C)C(=O)N3CCOCC3)c(Cl)cc12 (stereo unspecified)	none
Cn1c(=O)oc2cc(S(=O)(=O)NCCC(=O)N3CC=C(c4ccccc4)CC3)ccc21	Autofluor counter 23639
COc1ccc(C(O)c2nc(-c3ccc(F)c(Cl)c3)cs2)cc1 (stereo unspecified)	none
CC(=O)c1ccc(Nc2nc(C(N)CC(C)C)cs2)cc1 (stereo unspecified)	GDH-TPI inh 32
N#CC(c1cccc(C(F)(F)F)c1)(c1ncc(C(F)(F)F)cc1Cl)N1CCOCC1 (stereo unspecified)	Autofluor counter 23108
Cc1cc(=O)oc2cc(NC(=O)CCCC(=O)O)ccc12	Mtb FBA inh active
COc1ccc(/C=C(\NC(=O)c2ccc(OC)cc2)C(=O)NC(CCSC)C(=O)O)cc1 (stereo unspecified)	none
COC(=O)C(=N/Nc1ccccc1C(=O)OC)/C(C)=N/O	GDH-TPI inh 44, BoNT-F LC inh inconclusive
